# Measurements from PubChem BioAssay AID463173 (ICCB-Longwood Screening Facility, Harvard Medical School, 2010).
# The campaign covered roughly 52,000 compounds. About 4,300 (8.3%) were called active. Cut-off read from the data, not from the text of the source: active = survival mostly below about 52% (no sharp cut-off); inactive = mostly above about 56%. The sample as a whole holds a higher share of actives than the screen did.
# Tested on: DeltatarO mutant
# Test: growth inhibition of S. aureus wild type versus tarO mutant, primary screen, teichoic acid synthesis inhibitors, RN4220, OD600 (AID 463173)
# Conditions: OD600, 18 h, hits give low values, screened at 18.75 µg/mL (by protocol)
row,Structure (SMILES),survival
1,COc1ccc(NC(=O)c2oc3ccccc3c2NC(=O)c2cc(=O)c3cc(Cl)ccc3o2)cc1,54% (inactive)
2,Cc1ccc(S(=O)(=O)N(CC(=O)Nc2cccnc2)c2cc(Cl)ccc2C)cc1,78% (inactive)
3,O=C(Nc1nnc(S(=O)(=O)N2CCCCCC2)s1)c1ccc(Cl)cc1,62% (inactive)
4,Cc1ccc(NS(=O)(=O)c2ccc3c(c2)NC(=O)CCS3)cc1C,79% (inactive)
5,O=C(Nc1ccc(Cl)cc1)N1CCN(c2ccc3nnc(-c4ccc(F)cc4)n3n2)CC1,68% (inactive)
6,CCN(CC)S(=O)(=O)c1ccc2c(c1)c(=O)c(C(=O)NCc1ccccc1OC)cn2C,71% (inactive)
7,COc1ccc(OC)c(NC(=O)Nc2cccc(OCc3cc(=O)n4cc(C)ccc4n3)c2)c1,101% (inactive)
8,CC1CCN(S(=O)(=O)c2nnc(NC(=O)c3ccc(C(C)C)cc3)s2)CC1,62% (inactive)
9,COc1ccc(CN(C)c2ccc(-c3nc(-c4ccccc4)no3)cc2[N+](=O)[O-])cc1,71% (inactive)
10,COC(=O)c1sc2cccc(F)c2c1S(=O)(=O)Nc1cc(OC)cc(OC)c1,8% (active)
11,Cc1cc(C)c(S(=O)(=O)Nc2cc(-c3cn4ccccc4n3)ccc2C)cc1C,56% (inactive)
12,Cc1ccc(C(=O)Nc2cc(-c3nc4cc(Cl)ccc4o3)ccc2C)c(C)c1,85% (inactive)
13,COC(=O)c1sc2cccc(F)c2c1S(=O)(=O)N1CCN(c2ccc(F)cc2)CC1,81% (inactive)
14,Cc1ccc(NC(=O)Nc2ccc3nc(N4CCN(C)CC4)cc(C)c3c2)cc1C,101% (inactive)
15,Cc1nc2nc(NC(=O)c3ccc(C(C)(C)C)cc3)[nH]n2c(=O)c1Cl,98% (inactive)
16,CC(=O)c1cccc(NC(=O)Cn2cnc3c2c(=O)n(C)c(=O)n3C)c1,44% (active)
17,Cc1[nH]c2ccccc2c1C1N2CC3(C)CN1CC(C)(C2)C3=O (stereo unspecified),77% (inactive)
18,CN(C)CCCNC(=O)C(=O)NCC(c1ccc2c(c1)OCO2)N1CCOCC1 (stereo unspecified),106% (inactive)
19,CCOc1ccc(NCc2cccn2-c2nnc(N3CCC(C(=O)NC(C)c4ccccc4)CC3)s2)cc1 (stereo unspecified),74% (inactive)

row,Structure (SMILES),survival
1,COc1ccccc1C(=O)NCCn1cc(SCc2ccccc2Cl)c2ccccc21,34% (active)
2,CCOC(=O)C1=C(CN2CCCCC2)NC(=O)NC1c1ccc(OC)cc1 (stereo unspecified),84% (inactive)
3,COc1ccc(CCNc2nc(-c3ccc(Cl)cc3)cc(C(F)(F)F)n2)cc1OC,8% (active)
4,COc1cc(C(=O)NCc2ccc3c(c2)CCN3C(=O)c2ccncc2)cc(OC)c1OC,101% (inactive)
5,Cc1ccc(Cl)cc1NC(=O)Cn1nnc2sc3c(c2c1=O)CCC(C(C)(C)C)C3 (stereo unspecified),58% (inactive)
6,COc1ccc(CCNC(=O)CCc2c(C)nc3c4cccnc4nn3c2C)cc1OC,87% (inactive)
7,COc1ccccc1-c1noc(CSc2nc3ccc(C)cc3[nH]2)n1,102% (inactive)
8,CCCS(=O)(=O)N1CCCC(C(=O)NCCOC)C1 (stereo unspecified),55% (inactive)
9,Cc1ccc2nc(-c3ccc(NC(=O)COc4ccc(Br)cc4Br)cc3)sc2c1,104% (inactive)
10,COc1ccc(N2CCN(S(C)(=O)=O)CC2)cc1,86% (inactive)
11,COc1ccc(C)cc1Nc1c2c(nc3nc(-c4cccs4)nn13)CCCC2,91% (inactive)
12,Cc1ccc2nc(-c3cccc(NC(=O)c4cccc5ccccc45)c3)oc2c1,50% (inactive)
13,CCCCn1c(-c2ccc(S(=O)(=O)N3CCOCC3)cc2)csc1=Nc1ccccc1,48% (active)
14,COC(=O)CSc1nc(-c2ccc(F)cc2)cc(C(F)(F)F)n1,126% (inactive)
15,CCCNC(=O)c1cnc2sc(N3CCCCCC3)nn2c1=O,78% (inactive)
16,Nc1ncc(S(=O)(=O)NCc2cccc(Cl)c2)cn1,74% (inactive)
17,Cc1ccc(N2CCN(S(=O)(=O)c3cc(Br)cc4c3N(C(=O)C3CC3)CC4)CC2C)cc1 (stereo unspecified),70% (inactive)
18,Cc1cccn2c(=O)c3cc(C#N)c(=O)n(-c4nnc(SCc5ccc(Cl)cc5)s4)c3nc12,81% (inactive)
19,O=C(Nc1ccccc1F)c1nc(SCc2ccccc2F)ncc1Cl,73% (inactive)

row,Structure (SMILES),survival
1,CCCNC(=O)c1ccc(Cn2c(=O)c3cccn3c3cccnc32)cc1,52% (inactive)
2,CCSc1nnc(NC(=O)c2cc(=O)c3cc(C)c(C)cc3o2)s1,44% (active)
3,COc1cccc(OC)c1C(=O)Nc1cccc(-c2nc3cc(C)cc(C)c3o2)c1,68% (inactive)
4,O=C1CN(C(=O)COc2ccc(Cl)cc2Cl)C(c2ccccc2)c2cc(F)ccc2N1 (stereo unspecified),88% (inactive)
5,COc1ccc(C(=O)Nc2cc(-c3nc4ncccc4o3)ccc2C)cc1Br,40% (active)
6,CCC(Cc1ccccc1)NC(=O)c1cccc(Nc2nc3ccccc3nc2-n2nc(C)cc2C)c1 (stereo unspecified),63% (inactive)
7,COCC(=O)NCc1nc2cccnc2n1Cc1ccc(F)cc1,60% (inactive)
8,CC(Nc1ccc(-c2nc(-c3ccco3)no2)cc1[N+](=O)[O-])c1ccccc1 (stereo unspecified),100% (inactive)
9,CCOc1ccc(-c2nnc(SCC(=O)Nc3cccc(OC)c3)nc2-c2ccc(OCC)cc2)cc1,0% (active)
10,CCOc1ccccc1NC(=O)c1sc2nc3c(cc2c1N)CN(Cc1ccccc1)CC3,63% (inactive)
11,CN(Cc1ccccc1)C(=O)C1CCN(S(C)(=O)=O)CC1,80% (inactive)
12,O=C(NC1CCCC1)c1ccc2c(=O)n(Cc3ccccc3)c(SCc3cccc(F)c3)nc2c1,72% (inactive)
13,COc1ccccc1N1CCN(S(=O)(=O)c2ccc(-c3cnc(C4CC4)o3)cc2)CC1,113% (inactive)
14,CCC1CN(S(=O)(=O)c2cc(-c3cc(C)no3)ccc2C)c2cc(C)ccc2O1 (stereo unspecified),52% (active)
15,Cc1ccc2oc(-c3ccccc3C)nc2c1,105% (inactive)
16,CN1/C(=C/C(=O)C2CCC2)Sc2ccccc21,56% (inactive)
17,CCCc1nn2c(=O)cc(COC(=O)c3cccc(NC(=O)COc4ccc(F)cc4)c3)nc2s1,99% (inactive)
18,COc1cc(OC)cc(C(=O)Nc2ccccc2-c2nc3ccccc3s2)c1,17% (active)
